Among all 290,000 compounds or so, about 3,000 (1%) were called active. No stated cut-off is given here; in the data, active means inhibition mostly above about 36% (no sharp cut-off); inactive means mostly below about 34%. The entries come from a sample that favours actives as a whole.
Assay: inhibition of NOD1-driven NF-kB reporter – cell-based, luminescence, uHTS, primary screen (AID 1578);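 further: HEK-293T reporter cells stimulated with the NOD1 agonist gamma-tri-DAP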
Settings: NOD1-driven NF-kB luciferase reporter cells, at 4 µM, hits give high values

SMILES	inhibition
CCn1cc(Br)c(C(=O)Nc2sc3c(c2C(N)=O)CCCC3)n1	-18.1% (inactive)
CCC(NC(=O)c1cc(COc2ccc(OC)cc2Cl)on1)c1ccncc1 (centres undefined)	-10.3% (inactive)
CS(=O)(=O)Nc1nc2ccccc2[nH]1	-0.8% (inactive)
CC(Oc1ccc(Cl)cc1Cl)c1nc(-c2ccc(NC(=O)c3ccncc3)cc2)no1 (centres undefined)	42.3% (active)
COc1cccc2c1Oc1ncccc1N(C(=O)CCC(=O)NCc1ccccc1)C2	-19.2% (inactive)
CC(C)(C)c1ccc(C(=O)N2CCCN(c3ccc([N+](=O)[O-])cn3)CC2)cc1	-3.4% (inactive)
O=C(CN1CCSc2ccccc21)NCCCc1ccccc1	-29.8% (inactive)
COc1ccc(N/C=C/C(=O)c2ccccc2)cc1	-59% (inactive)
COc1ccc2c(CC(=O)Nc3ccccc3OC)coc2c1	57.6% (active)
CC(/C=C1\SC(=S)N(CC(=O)O)C1=O)=C\c1ccccc1	-14.7% (inactive)
COc1ccc(C(=O)Nn2c(SCC(=O)c3ccccc3)nc3ccccc3c2=O)cc1	43.6% (inactive)
CN(c1cccc(Cl)c1)S(=O)(=O)c1cccc(C(=O)Nc2nc3ccccc3[nH]2)c1	53% (inactive)
CCCCS(=O)(=O)/C=C\C1C2C=CC(C2)C1S(=O)(=O)CCCC (centres undefined)	6.2% (inactive)
CCOC(=O)C1=C(O)c2ccccc2C(=O)/C1=C\c1ccc(CC)cc1	15.2% (inactive)
CCc1c(C)nc(SCC(=O)N2CCCCC2CC)[nH]c1=O (centres undefined)	-11.1% (inactive)
CC(C)n1c(CN(C)c2ccccc2)nc2ccccc21	-18.1% (inactive)
CCOC(=O)Cc1csc(NC(=O)CN2CCN(CC)CC2)n1	-2.4% (inactive)
O=C(CN(Cc1ccccc1)C(=O)CCC(=O)Nc1nccs1)NCc1ccco1	-21.9% (inactive)
CCCCn1c(SCC(=O)c2ccccc2)nc2ccsc2c1=O	21.6% (inactive)
N#CCSc1nnc(-c2ccc3c(c2)OCO3)o1	-37.8% (inactive)
CCn1c(CNC(=O)Cc2ccc(OC)cc2)nnc1SCC(=O)Nc1nccs1	-10.4% (inactive)
O=S(=O)(c1ccc(Cl)cc1)n1cnc2ccccc21	-31.4% (inactive)
Nc1nonc1-n1nnc(C(=O)N/N=C/c2ccccn2)c1CNc1ccccc1	-11.6% (inactive)
Cc1cc(C(F)(F)F)nn1CC(=O)NNC(=S)NCC(C)C	-1.1% (inactive)
Cc1cc(C)c(C)c(S(=O)(=O)N2CCCCC2C(=O)O)c1C (centres undefined)	0.3% (inactive)

SMILES	inhibition
COc1ccc(-c2[nH]ncc2CN(C)Cc2cccnc2)c(OC)c1	-16.3% (inactive)
c1ccc(Oc2cnc3ccccc3n2)cc1	13.1% (inactive)
COc1ccc(C(=O)Nc2ccc(N3CCCCC3)cc2)cc1Br	-49% (inactive)
CC1CCN(c2ncnc3c2cnn3-c2ccccc2)CC1	-77.4% (inactive)
CC(C)CCNC(=O)c1ccc2c(SCC(=O)O)c3c(nc2c1)CCC3	0.8% (inactive)
Cc1ccc(Sc2ccc(/C=N/O)cc2[N+](=O)[O-])cc1	54.4% (active)
O=C(CSc1nnc(CNC(=O)c2c(F)cccc2F)o1)NCc1ccccc1	-29.1% (inactive)
COC(=O)c1cc(=O)n(Cc2ccc3c(c2)OCO3)c(=Nc2ccccc2)s1	73.6% (active)
CCCCN(C)C(=O)Cn1nc(-c2ccc(Cl)cc2)ccc1=O	-9.3% (inactive)
O=C(Nc1cn(-c2ccccc2)nc1-c1ccc(Cl)cc1)c1ccccc1	-1.1% (inactive)
CCN(CC)S(=O)(=O)c1ccc(C(=O)Nc2cccc(C)c2)cc1	-4.2% (inactive)
O=C(O)Cc1ccc(O)c(O)c1	-0.7% (inactive)
O=C(N/N=C(\c1ccccc1)c1ccccn1)c1cccc([N+](=O)[O-])c1	103% (active)
Cc1cc(C)c2c(N)c(C(=O)Nc3nccs3)sc2n1	34.4% (inactive)
COc1ccc(CC(=O)Nc2cccnc2)cc1	-8.6% (inactive)
CCn1cc(C(=O)NCC(OC)OC)c(=O)c2cc(S(=O)(=O)N(C)C3CCCCC3)ccc21	59% (active)
CCOC(=O)c1cnc2ccc(C(=O)OC)cc2c1Nc1ccc(C(=O)O)cc1	-16.9% (inactive)
COC(=O)c1ccccc1NC(=O)Cn1cnc2cc(C)c(C)cc21	-3.9% (inactive)
CC(=O)N1c2ccc(S(=O)(=O)N3CCC(C(=O)Nc4cccc(C)c4)CC3)cc2CC1C (centres undefined)	-24.4% (inactive)
N#CC(c1ccc(Cl)cc1)c1ccc2c(C(F)(F)F)cc(C(F)(F)F)nc2n1 (centres undefined)	39.5% (inactive)
Cc1ccnc(NC(=O)Nc2cccc(F)c2)n1	-65.5% (inactive)
O=C(CSc1ncnc2c1oc1ccccc12)NCc1ccc(F)cc1	19.3% (inactive)
CN=c1scc(-c2ccccc2F)n1/N=C/c1ccc[nH]1	101% (active)
Cc1ccc(CN(C(=O)c2ccc([N+](=O)[O-])cc2)C2CCS(=O)(=O)C2)o1 (centres undefined)	-50% (inactive)
Cc1nn(-c2ccccc2)c(C)c1NC(=O)COc1ccc(C#N)cc1	-20.8% (inactive)

SMILES	inhibition
CSc1ccc(/C=N/Nc2cccc(C(=O)O)c2)cc1	83.8% (active)
CC(=O)c1c(C)[nH]c(C(=O)OCC(=O)NCCc2ccc(F)cc2)c1C	-0.8% (inactive)
CNC(=S)N/N=C1\C(=O)c2cccc3cccc1c23	98.1% (active)
CC(C)(C)c1cc(CN2CCN(CCO)CC2)cc(C(C)(C)C)c1O	45.2% (inactive)
O=C(NCc1cccnc1)/C(=C\c1ccc(-c2ccc(Br)cc2)o1)S(=O)(=O)c1ccccc1	106% (active)
COc1ccc(N=N/C(=C\O)C(=O)c2cccs2)cc1	41.3% (active)
CC(=O)N1N=C(c2ccc(Cl)cc2)CC1c1ccc([N+](=O)[O-])cc1 (centres undefined)	-12.3% (inactive)
C=CCOc1ccccc1CNc1cccc(F)c1	2.1% (inactive)
O=C(OCC(=O)N1CCc2ccccc21)c1c2c(nc3ccccc13)CCCCC2	4.9% (inactive)
CCn1cc(C(=O)NCc2ccccc2)c(=O)c2cc(F)c(N3CCN(C(=O)c4ccco4)CC3)cc21	46.3% (inactive)
CC(c1ccccc1)c1nnc(NC(=O)c2ccc3c(c2)OCO3)s1 (centres undefined)	5.6% (inactive)
COc1cc(-c2cc(-c3ccccc3)nc(SCC(=O)O)c2C#N)cc(OC)c1OC	-3.4% (inactive)
O=[N+]([O-])c1ccc(Sc2nnnn2-c2ccccc2)c(Cl)c1	-1% (inactive)
CCOC(=O)C(=Cc1ccccc1OC)C(=O)OCC	47.6% (active)
O=C(c1cc(-c2ccc(Cl)cc2)n[nH]1)N1CCN(C(=O)c2ccco2)CC1	13.4% (inactive)
CC(/C=C/c1ccccc1)=N\NC(=O)c1ccncc1	0.4% (inactive)
CC(C)C[C@H](NC(=O)OC(C)(C)C)c1n[nH]c(=S)n1N	-16.1% (inactive)
CCc1cccc(C)c1NC(=O)C(c1ccccc1)N1CCC1=O (centres undefined)	-22.7% (inactive)
Cc1cc(C)c(-n2c(SCCS(=O)(=O)c3ccc(F)cc3)n[nH]c2=O)c(C)c1	69.7% (active)
O=C(COC(=O)c1cc(-c2ccc(Cl)s2)nc2ccccc12)NCc1ccco1	-9.8% (inactive)
Cc1cccc(C)c1Nc1nnc(SCC(=O)Nc2cc(S(=O)(=O)N3CCCCC3)ccc2Cl)s1	44.5% (inactive)
Cc1ccccc1C1c2[nH]c3ccccc3c2CCN1CCCn1cccn1 (centres undefined)	53.6% (active)
O=C(Nc1ccc(Oc2ccc(Cl)cc2)c(Cl)c1)c1cc(I)cc(I)c1O	-14.3% (inactive)
CCC(C)Sc1nc(O)c(Cc2ccccc2)c(=O)[nH]1 (centres undefined)	6.4% (inactive)
NCCN1C(=O)S/C(=C\c2ccc3c(c2)OCO3)C1=O	27.3% (active)

SMILES	inhibition
O=c1c2c([nH]c3ccccc13)C(=C1CCCC1)CC2	2.8% (inactive)
O=C(Cn1c(=O)c2sccc2n(Cc2ccc([N+](=O)[O-])cc2)c1=O)NCCc1ccccc1	-16.6% (inactive)
Cc1cccc(Cn2c(C)nc3c(N)c(C)c(C)cc32)c1	-13.6% (inactive)
Cc1cccc(NS(=O)(=O)c2ccc(NC(=O)N3CCCCC3)cc2)c1	22.5% (inactive)
Cc1nc2cc(-c3ccccc3)sc2c(=O)n1N	95.4% (active)
Cc1c(C(=O)Nc2ccccc2)sc2nc(-c3ccccc3)cn12	-15.4% (inactive)
CN(Cc1ccccc1)S(=O)(=O)c1ccc(Cl)c(C(=O)NCc2ccc3c(c2)OCO3)c1	-8.3% (inactive)
C=CCN(CC=C)c1cnn(-c2nc3ccccc3[nH]2)c(=O)c1Cl	11.7% (inactive)
CCOC(=O)/C=C/C(=O)Nc1ccc(Oc2ccccc2)cc1	6.8% (inactive)
COc1cc(/C=C(\C#N)c2nc3ccccc3[nH]2)cc(OC)c1O	6.4% (inactive)
CCOC(=O)N1CCC(NCCNC(=O)c2ccccc2Cl)CC1	9.8% (inactive)
CC(C)(C)SCCNS(=O)(=O)c1ccc2ccccc2c1	7.5% (inactive)
CCCCN(CCCC)c1ncnc2nc[nH]c12	84.5% (active)
O=C(Nc1nc2c(F)cccc2s1)c1ccc([N+](=O)[O-])o1	7.3% (inactive)
CCc1cccc2c(C(=O)COC(=O)C3=NNC(=O)CC3)c[nH]c12	-12.4% (inactive)
COc1ccc(C(=O)CC(=O)c2ccc(OC)cc2)cc1	-23.3% (inactive)
CCN(CC)C(=S)SCC(=O)c1ccccc1	-25.7% (inactive)
CC1Cc2ccccc2N1C(=O)CN1CCC(n2nnc3cc(C(F)(F)F)ccc32)CC1 (centres undefined)	23.9% (inactive)
COc1ccc(OC)c(-c2csc(NC(=O)C3=NN(c4ccccc4)C(=O)CC3)n2)c1	-27.4% (inactive)
O=C(CNC(=O)c1ccco1)NCCCc1ccccc1	17.4% (inactive)
CNCCCOc1ccc(C)cc1Br	13.5% (inactive)
Cc1ccc(S(=O)(=O)Nc2ccccc2C(N)=O)cc1	-11.8% (inactive)
Cc1ccc(C(=O)Nc2ncn[nH]2)cc1	-32.8% (inactive)
c1ccc(Cc2nnc(Sc3ccccc3)c3ccccc23)cc1	40.8% (inactive)

Reference: PubChem BioAssay AID1578 (Sanford-Burnham Center for Chemical Genomics, 2009)
